Data taken from PubChem BioAssay (EPA / NIEHS).
Activity calls are given as the source filed them. How the source made its calls: active means hit-call score of the fitted dose curve at least 0.9, where 1 is the maximum; inactive means score below 0.9.

How the values were obtained:
[1] = read-out: Urokinase-type plasminogen activator receptor (uPAR), PLAUR (gene 5329); experiment: BSK_4H_uPAR: BioMAP Diversity Plus: 4H Assay for Urokinase-type plasminogen activator receptor (uPAR) Biomarker Activity (AID 2283030); settings: primary human endothelial cells (HUVEC); actives raise or lower the signal
How it was run: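 Primary human umbilical vein endothelial cells were exposed to chemical for 24 h before cell-surface uPAR was quantified by ELISA. Activity was fitted bidirectionally against the DMSO negative control baseline.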

[2] = read-out: Vascular endothelial growth factor receptor 2 (Homo sapiens) (UniProt P35968); experiment: BSK_4H_VEGFRII: BioMAP Diversity Plus: 4H Assay for Vascular endothelial growth factor receptor 2 (VEGFR2) Biomarker Activity (AID 2283031); settings: primary human endothelial cells (HUVEC); actives raise or lower the signal;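 on AC50: cell-surface VEGFR2 protein level quantified by ELISA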
How it was run: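 Primary human umbilical vein endothelial cells in the BioMAP 4H system were dosed with test chemical, and 24 h later VEGFRII was measured by ELISA. Activity was fitted bidirectionally against DMSO as negative control and baseline.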

[3] = read-out: Human Leukocyte Antigen - DR isotype (HLADR), HLA-DRA (gene 3122); experiment: BSK_BE3C_HLADR: BioMAP Diversity Plus: BE3C Assay for Human Leukocyte Antigen - DR isotype (HLADR) Biomarker Activity (AID 2283032); settings: primary human bronchial epithelial cells; actives raise or lower the signal
How it was run: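 Human primary bronchial epithelial cells in the BE3C system were exposed to chemicals for 24 h, after which HLA-DR levels were quantified by ELISA. Activity was fitted bidirectionally, gain or loss of signal, against DMSO as negative control and baseline.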

[4] = read-out: Vascular cell adhesion molecule 1 (VCAM1), VCAM1 (gene 7412); experiment: BSK_4H_VCAM1: BioMAP Diversity Plus: 4H Assay for Vascular cell adhesion molecule 1 (VCAM1) Biomarker Activity (AID 2283033); settings: primary human endothelial cells (HUVEC); actives raise or lower the signal
How it was run: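 Primary human umbilical vein endothelial cells were exposed to chemicals for 24 h, after which VCAM-1 was quantified by ELISA. Responses were fitted bidirectionally against DMSO as negative control and activity baseline.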

[5] = read-out: Interferon-gamma inducible Protein 10 (IP10), CXCL10 (gene 3627); experiment: BSK_BE3C_IP10: BioMAP Diversity Plus: BE3C Assay for Interferon-gamma inducible Protein 10 (IP10) Biomarker Activity (AID 2283034); settings: primary human bronchial epithelial cells; actives raise or lower the signal
How it was run: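 Human primary bronchial epithelial cells were exposed to chemicals for 24 hours, after which IP-10 levels were measured by ELISA. Data were fitted bidirectionally against DMSO, which served as the negative control and activity baseline.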

[6] = read-out: Monokine induced gamma interferon (MIG), CXCL9 (gene 4283); experiment: BSK_BE3C_MIG: BioMAP Diversity Plus: BE3C Assay for Monokine induced gamma interferon (MIG) Biomarker Activity (AID 2283035); settings: primary human bronchial epithelial cells; actives raise or lower the signal
How it was run: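 ELISA read-out of MIG in human lung bronchial epithelial primary cultures, 24 h post-dosing. Bidirectional curve fit vs DMSO baseline.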

[7] = read-out: Transforming growth factor beta 1 (TGFb1), TGFB1 (gene 7040); experiment: BSK_BE3C_TGFb1: BioMAP Diversity Plus: BE3C Assay for Transforming growth factor beta 1 (TGFb1) Biomarker Activity (AID 2283036); settings: primary human bronchial epithelial cells; actives raise or lower the signal
How it was run: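 Human primary bronchial epithelial cells (BE3C system) were dosed with chemical and TGF-b1 levels measured by ELISA at 24 h. Activity was fitted bidirectionally relative to DMSO negative control as baseline.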

[8] = read-out: Plasminogen activator inhibitor-1 (PAI1), SERPINE1 (gene 5054); experiment: BSK_BE3C_PAI1: BioMAP Diversity Plus: BE3C Assay for Plasminogen activator inhibitor-1 (PAI1) Biomarker Activity (AID 2283037); settings: primary human bronchial epithelial cells; actives raise or lower the signal
How it was run: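 Human primary bronchial epithelial cells were exposed to chemical for 24 h, then PAI-1 was quantified by ELISA. Activity was fitted bidirectionally relative to the DMSO negative control baseline.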

[9] = read-out: urokinase plasminogen activator (uPA), PLAU (gene 5328); experiment: BSK_BE3C_uPA: BioMAP Diversity Plus: BE3C Assay for urokinase plasminogen activator (uPA) Biomarker Activity (AID 2283038); settings: primary human bronchial epithelial cells; actives raise or lower the signal
How it was run: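 Human primary bronchial epithelial cells were exposed to chemical for 24 h, then uPA levels were measured by ELISA. Responses were fitted bidirectionally against DMSO as negative control and baseline. Parallel SRB staining of total protein gauged overt cytotoxicity.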

[10] = read-out: Urokinase-type plasminogen activator receptor (uPAR), PLAUR (gene 5329); experiment: BSK_BE3C_uPAR: BioMAP Diversity Plus: BE3C Assay for Urokinase-type plasminogen activator receptor (uPAR) Biomarker Activity (AID 2283039); settings: primary human bronchial epithelial cells; actives raise or lower the signal
How it was run: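 Primary human bronchial epithelial cells were dosed with chemical and harvested 24 h later; uPAR was quantified by ELISA. Activity was fitted bidirectionally against DMSO as negative control and baseline.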

Measured: AC50

CC(C)(C)OOC(C)(C)C
inactive: [1] | [2] | [3] | [4] | [5] | [6] | [7] | [8] | [9] | [10]

c1cc2c3c(cccc3c1)CC2
inactive: [1] | [2] | [3] | [4] | [5] | [6] | [7] | [8] | [9] | [10]

CCCCN(CCCC)SN(C)C(=O)Oc1cccc2c1OC(C)(C)C2
inactive: [3] | [5] | [6] | [7] | [8] | [9] | [10]
active: [1] 37.1 µM | [2] 31 µM | [4] 30.4 µM

c1nc[nH]n1
inactive: [1] | [2] | [3] | [4] | [5] | [6] | [7] | [8] | [9] | [10]

N#Cc1cc([N+](=O)[O-])ccc1N
inactive: [1] | [2] | [3] | [4] | [5] | [6] | [7] | [8] | [10]

CCCCC(CC)COP(=O)(Oc1ccccc1)Oc1ccccc1 (stereo not given)
active: [1] 20 µM | [2] 10.4 µM | [3] 20 µM | [4] 20 µM | [5] 20 µM
inactive: [6] | [7] | [8] | [10]

CC(Cc1ccc(OCC(=O)O)cc1)NCC(O)c1csc(C(F)(F)F)n1 (stereo not given)
inactive: [1] | [2] | [3] | [4] | [5] | [6] | [7] | [9] | [10]

ClC(Cl)(Cl)c1ccccc1
inactive: [1] | [2] | [3] | [4] | [5] | [6] | [7] | [8] | [10]

CN(C)C(=O)Cl
inactive: [1] | [2] | [3] | [4] | [5] | [6] | [7] | [8] | [10]

c1ccc2c(c1)sc1ccccc12
inactive: [1] | [2] | [3] | [4] | [5] | [6] | [7] | [9] | [10]

COCCOCCO
inactive: [1] | [2] | [3] | [4] | [5] | [6] | [7] | [9] | [10]

CC(C)(C)c1ccccc1OP(=O)(Oc1ccccc1)Oc1ccccc1
inactive: [2] | [5] | [6] | [7] | [9] | [10]
active: [1] 34.4 µM | [3] 2.85 µM | [4] 20 µM

Cc1ccc2c(c1N)C(=O)c1ccccc1C2=O
inactive: [1] | [2] | [4] | [5] | [6] | [7] | [9] | [10]
active: [3] 5.4 µM

Nc1ccc2ccccc2c1
inactive: [1] | [2] | [3] | [4] | [5] | [6] | [7] | [9] | [10]

CC(Cl)(Cl)C(=O)O
inactive: [1] | [2] | [3] | [4] | [5] | [6] | [7] | [9] | [10]

CC(C)(C)c1ccc(O)cc1
inactive: [1] | [2] | [3] | [4] | [5] | [6] | [7] | [8] | [10]

CCCCOCCOP(=O)(OCCOCCCC)OCCOCCCC
inactive: [1] | [2] | [3] | [4] | [5] | [6] | [7] | [8] | [10]

Cc1c([N+](=O)[O-])cc2c(c1[N+](=O)[O-])C(C)(C)CC2(C)C
inactive: [1] | [2] | [4] | [6]
active: [3] 8.05 µM | [5] 20 µM | [7] 13.5 µM | [8] 5 µM | [10] 16.1 µM

CCCN(CCC)c1c([N+](=O)[O-])cc(C(C)C)cc1[N+](=O)[O-]
inactive: [1] | [5] | [6] | [7] | [10]
active: [2] 20 µM | [3] 5.79 µM | [4] 23.2 µM

ClC(Cl)=C(c1ccc(Cl)cc1)c1ccccc1Cl
inactive: [7]
active: [1] 11.7 µM | [2] 5.35 µM | [3] 20 µM | [4] 11.8 µM | [5] 10.7 µM | [6] 26.4 µM | [9] 20 µM | [10] 8.34 µM

ClC(Cl)c1ccccc1
inactive: [1] | [2] | [3] | [4] | [5] | [6] | [7] | [9] | [10]

CSC(C)(C)C=NO
inactive: [1] | [2] | [3] | [4] | [5] | [6] | [7] | [8] | [10]

CCCCC(CC)COC(=O)c1c(Br)c(Br)c(Br)c(Br)c1C(=O)OCC(CC)CCCC (stereo not given)
inactive: [1] | [2] | [3] | [4] | [5] | [6] | [7] | [9] | [10]
